A selection: hits, their analogues and other compounds. The true share with any hit is near 0.97%.
S1P3 antag-1 = antagonists of human S1P3 receptor; Q99500; CHO S1P3 NFAT-BLA reporter, FRET fluorescence, antagonist mode; 170,000 tested, 0.27% active; inhibition, % at 4.98 µM;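 active = inhibition above the plate cutoff, the mean inhibition of test wells on that plate plus 3 SD, cut at about 28% in these data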;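 also: cells challenged with S1P at its EC80 of 0.8 µM; blue over green emission ratio from cleaved BLA substrate after 4 h stimulation; 0% = S1P-stimulated wells and 100% = unstimulated DMSO-only wells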
S1P4 agonist = human S1P4 receptor agonism | O95977 | S1P4-expressing cell line, agonist reporter assay | activation, % at 4.98 µM | 220,000 tested, 0.35% active | AID 1509; in the data active = activation above about 11%;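 also: 0% = DMSO vehicle and 100% = reference agonist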
Target sequence (O95977 whole entry, looked up): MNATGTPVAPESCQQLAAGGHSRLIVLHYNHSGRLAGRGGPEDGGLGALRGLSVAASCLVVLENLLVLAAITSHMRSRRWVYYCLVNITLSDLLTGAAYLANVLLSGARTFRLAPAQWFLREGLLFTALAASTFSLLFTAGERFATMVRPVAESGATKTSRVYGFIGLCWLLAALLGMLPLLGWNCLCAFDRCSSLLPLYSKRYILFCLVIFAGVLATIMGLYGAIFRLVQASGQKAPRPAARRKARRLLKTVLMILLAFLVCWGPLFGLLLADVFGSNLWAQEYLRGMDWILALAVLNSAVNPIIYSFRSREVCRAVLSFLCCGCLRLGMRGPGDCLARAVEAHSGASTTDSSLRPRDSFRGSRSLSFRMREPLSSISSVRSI
AI-2 QS mod = Vibrio harveyi AI-2 quorum sensing modulation. Vibrio harveyi JMH597 AI-2 luminescence/OD600 ratio, 9 h; hits give low values; strain lacks LuxN and CqsS sensors; 0 = neutral-control median. activity change, % at 7.5 µM. 300,000 tested, 0.4% active. AID 2094; in the data active = activity change below about -75%, passing the limit was not always enough; inconclusive = no clear call, values can overlap the other calls;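 also: luminescence divided by OD600 gain over 9 h not by final OD600 alone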
Hsp70 activator = transcriptional activators of Hsp70; 200,000 tested, 0.04% active; AID 1203; HeLa Hsp70 promoter luciferase reporter, luminescence; scaled: vehicle 0, proteasome-inhibitor control 100%; activation, % at 10 µM;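 active = activation above the mean across all tested compounds plus 3 SD, cutoff set per campaign, cut at about 5.5% in these data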;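 also: 100% = MG132 at 30 µM as the positive control and 0% = DMSO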
S1P4 antag = blocks the human S1P4 receptor; O95977; inhibition, % at 4.98 µM; S1P4-expressing cells, antagonist mode, reporter read-out; AID 1510; 220,000 tested, 0.26% active; in the data active = inhibition above about 29%;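 also: 0% = wells stimulated with agonist and 100% = vehicle wells without agonist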
S1P3 antag-2 = confirmation of human S1P3 receptor antagonists; shares compounds with S1P3 antag-1; inhibition, % at 4.98 µM; CHO S1P3 NFAT-BLA reporter, FRET, antagonist mode; 240 tested, 30% active;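 active = inhibition above the hit threshold that was computed for the earlier primary screen, cut at about 30% in these data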;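 also: 0% = S1P-stimulated wells and 100% = unstimulated DMSO-only wells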
S1P4 agonist cf = human S1P4 agonism, confirmation; shares compounds with S1P4 agonist; S1P4 agonist cell-based reporter assay; activation, % at 4.98 µM; 740 tested, 7% active; AID 1523; in the data active = activation above about 12%;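 also: 0% = vehicle and 100% = full reference agonist response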
S1P1 agonist = human S1P1 agonism as S1P4 agonist counter-screen. activation, % at 4.98 µM. S1P1 agonist cell-based assay, activation. 740 tested, 4% active. shares compounds with S1P4 agonist; in the data active = activation above about 21%;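 also: 0% = vehicle wells and 100% = reference agonist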
S1P4 antag conf = human S1P4 antagonism, confirmation; AID 1524; shares compounds with S1P4 antag; S1P4-expressing cell line, antagonist mode, reporter read-out; 520 tested, 71% active; inhibition, % at 4.98 µM; in the data active = inhibition above about 30%
S1P1 antag = blocks human S1P1, counter-screen for S1P4 antagonists | shares compounds with S1P4 antag | cell-based S1P1 antagonist counterscreen, inhibition | inhibition, % at 4.98 µM | 520 tested, 37% active | AID 1564; in the data active = inhibition above about 40%;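 also: receptor stimulated with S1P near its EC80; 0% = agonist stimulated wells and 100% = vehicle only wells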
The depositor's hits bear a star; ? = inconclusive; / = no result given.

SMILES | S1P3 antag-1 | S1P4 agonist | AI-2 QS mod | Hsp70 activator | S1P4 antag | others
CN(C)[C@@H]1C(=O)C(C(N)=O)=C(O)[C@@]2(O)C(=O)C3=C(O)c4c(O)cccc4[C@@](C)(O)C3C[C@@H]12 (some centres not stated) | / | / | -64 | / | /
COc1cccc(C2CCN(CC(=O)Nc3cc(Cl)ccc3OC)CC2O)c1 (configuration not stated) | / | / | 8 | / | /
N/C(=N\[N+](=O)[O-])N/N=C/c1ccc(O)cc1 | / | 2 | 6 | 0 | -19
COc1cc(CC2(CCc3ccncc3)C(=O)N(C)C(=O)N(C)C2=O)cc(OC)c1OC | -18 | 3 | 21 | 0 | -8
CN1CCN(C(=O)OC2c3nccnc3C(=O)N2c2ccc(Cl)cn2)CC1 (configuration not stated) | 110* | 1 | 12 | 0 | -10
COc1cc2c(cc1OC)[C@@H]1C(=O)c3ccc4c(c3O[C@@H]1CO2)C[C@H](C(C)C)O4 | 38* | -2 | -11 | / | 5 | S1P3 antag-2=36*
Cc1cccc(-n2c(O)c(C=Nc3ccc(Br)cn3)c(=O)[nH]c2=O)c1 | -3 | 1 | 3 | 0 | -1
CC(=O)OC(C)(C)/C=C/C(=O)[C@](C)(O)[C@H]1[C@H](O)C[C@@]2(C)[C@@H]3CC=C4[C@H](C[C@H](O)C(=O)C4(C)C)[C@]3(C)C(=O)C[C@]12C | 74* | -1 | / | 0 | 67* | S1P3 antag-2=90*
Cc1cccc(-n2c(O)c(C)c(=O)[nH]c2=S)c1 | -8 | 56* | 2 | 0 | -6 | S1P4 agonist cf=-2;S1P1 agonist=1
CC(C)n1c(O)c(C2c3cc(Cl)ccc3Oc3[nH]c(=O)n(C(C)C)c(=O)c32)c(=O)[nH]c1=O (configuration not stated) | 17 | 1 | 26 | / | 35*
CC(C)[C@H]1C(=O)O[C@H](C(C)C)C(=O)N(C)[C@@H](C(C)C)C(=O)O[C@H](C(C)C)C(=O)N(C)[C@@H](C(C)C)C(=O)O[C@H](C(C)C)C(=O)N1C | 70* | 0 | -5 | 0 | 10 | S1P3 antag-2=75*
CCOC(=O)c1sc(/N=C/c2c(O)n(-c3ccccc3)c(=O)[nH]c2=O)c(C#N)c1C | / | 13* | 2 | 0 | 12 | S1P4 agonist cf=-2;S1P1 agonist=-2
COc1ccc(-n2c(/C=C/c3ccc(O)cc3)nc3ccccc3c2=O)cc1 | / | / | -5 | / | /
O=c1[nH]c(=O)n(Cc2ccccc2Cl)c(O)c1/C=C1/C=CC=N1 | -19 | 2 | 19 | 1 | 15
CCn1nc(-c2cccs2)nc2c(=O)n(C)c(=O)nc1-2 | 106* | / | / | / | /
Cc1ccccc1N1CCN(C2CCCN(C(=O)Cc3c(C)noc3C)C2)CC1 (configuration not stated) | / | / | 18 | / | /
COC(=O)C1C(O)C(C)C(O)C(C)/C=C\C=C(/C)C(=O)Nc2c(C)c(OC(C)=O)c3c(c2O)C(=O)C(C)=C2OCOC(=C23)/C(C)=C/C(C)(O)C(O)C(C)C1O (configuration not stated) | -10 | -1 | -150* | / | -1
Nc1nonc1C(=O)N/N=C/c1ccc([N+](=O)[O-])o1 | -5 | 2 | -84* | 0 | -1
CCOc1ccc(-n2c(-c3cccs3)nc3ccccc3c2=O)cc1 | 8 | -1 | 31 | 0 | -17
C/C1=C\[C@@H](C)C/C=C/[C@H]2[C@@H]3O[C@]3(C)[C@@H](C)[C@H]3[C@H](Cc4c[nH]c5ccccc45)NC(=O)[C@]32C(=O)/C=C/C(=O)[C@@H]1O | 22 | -1 | 31 | 0 | 33* | S1P4 antag conf=59*;S1P1 antag=25
Cc1cc(C)n(-c2ccc(NN=C(C#N)C#N)cc2)n1 | 11 | 0 | 14 | / | 4
CN1CCCN(C(=O)COc2ccc(F)cc2Cl)CC1 | / | / | 16 | / | /
CN1CCCN(c2ccc([N+](=O)[O-])nc2)CC1 | / | / | 23 | / | /
CC1=CC2/C=C(\C)CCC(O)C(O)/C=C/C(=O)C23C(=O)NC(CC(C)C)C3C1C (configuration not stated) | 7 | -1 | 11 | 3 | 64* | S1P4 antag conf=114*;S1P1 antag=23
CC(=O)OC(C)(C)/C=C/C(=O)C(C)(O)C1[C@H](O)C[C@@]2(C)C3CC=C4C(CC[C@@H](O)C4(C)C)[C@]3(CO)C(=O)C[C@]12C (some centres not stated) | / | / | 27 | / | /
SMILES | S1P3 antag-1 | S1P4 agonist | AI-2 QS mod | Hsp70 activator | S1P4 antag | others
O=c1nc(/C=C/c2ccc(Cl)cc2Cl)cc(C(F)(F)F)[nH]1 | / | / | 35 | / | /
CC[C@@]1(O)C(=O)OCc2c1cc1n(c2=O)Cc2cc3ccccc3nc2-1 | 59* | 6 | 35 | / | 27 | S1P3 antag-2=70*
CCC1=Nc2cc(C(=O)N3CCC4(CC3)OCCO4)ccc2Sc2ccc(Br)cc21 | / | / | 17 | / | /
Clc1ccccc1CN1CCN(c2cccc3[nH]ccc23)CC1 | 1 | 1 | -7 | / | -5
CCn1nc(/C=C/c2ccccc2)nc2c(=O)n(C)c(=O)nc1-2 | 75* | 3 | ? | 0 | 12 | S1P3 antag-2=109*
N#CC(C#N)=NNc1ccc(-n2ccc(C(F)(F)F)n2)cc1 | 44* | 0 | 32 | / | 27 | S1P3 antag-2=45*
CN(C)[C@@H]1C(=O)C(C(N)=O)=C(O)[C@@]2(O)C(=O)C3=C(O)c4c(O)ccc(Cl)c4[C@@](C)(O)[C@H]3C[C@@H]12 | / | / | -111* | / | /
NC(=S)c1cn(C2OC(CO)C(O)C2O)c2ncnc(N)c12 (configuration not stated) | 86* | 0 | 17 | / | 100* | S1P3 antag-2=105*;S1P4 antag conf=112*;S1P1 antag=94*
CCCn1nc2ccccc2c1P(=O)(N1CCOCC1)N1CCOCC1 | 106* | 0 | 22 | 0 | -15
C/C=C1\CN2[C@H]3C[C@@]45c6ccccc6N(C)[C@H]4[C@@H]2CC1C3[C@H]5O (some centres not stated) | / | / | 31 | / | /
O=C(CCCN1CCC2(CC1)C(=O)NCN2c1ccccc1)c1ccc(F)cc1 | 68* | 2 | 21 | 0 | -7 | S1P3 antag-2=59*
CCCCn1c(NC(=O)c2ccco2)c(C(=O)OCC)c2nc3ccccc3nc21 | -15 | -1 | -6 | 0 | 31* | S1P4 antag conf=16;S1P1 antag=5
CCOc1cc2c(cc1OCC)-n1cccc1C(c1cccc(OCC)c1O)NC2 (configuration not stated) | / | / | 0 | / | /
